High-throughput results: PubChem BioAssay, National Center for Advancing Translational Sciences (NCATS)
An excerpt weighted towards active compounds, which were near 21% of everything screened.
TDP1 cell CPT: growth inhibition of DT40 Tdp1-/-;hTDP1 cells with camptothecin (screen for TDP1 inhibitors) | actives 12% (n = 420,000) | chicken DT40 Tdp1-/-;hTDP1 cells + 20 nM CPT, ATP luminescence, 48 h | Potency, µM (doses to about 46.2 µM), usual class: inhibitors; further: nearly all actives have a fitted effect of over 55% in size
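Chicken DT40 Tdp1-/- cells stably complemented with human TDP1 were seeded at 400 cells/well in medium containing 20 nM camptothecin, exposed to pin-transferred compounds, and grown at 37 °C for at least 48 hr. Viability was read as ATP luminescence.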
DRD3 antagonist: D3 dopamine receptor (human) antagonism; max response, negative = inhibition, %; actives 2.5% (n = 360,000); D3R cells, DiscoveRx beta-arrestin luminescence, antagonist mode; active compounds read low; in the data active means max response below about -50%; inconclusive means no clear call, values can overlap the other calls
Target sequence (P35462 whole entry, looked up): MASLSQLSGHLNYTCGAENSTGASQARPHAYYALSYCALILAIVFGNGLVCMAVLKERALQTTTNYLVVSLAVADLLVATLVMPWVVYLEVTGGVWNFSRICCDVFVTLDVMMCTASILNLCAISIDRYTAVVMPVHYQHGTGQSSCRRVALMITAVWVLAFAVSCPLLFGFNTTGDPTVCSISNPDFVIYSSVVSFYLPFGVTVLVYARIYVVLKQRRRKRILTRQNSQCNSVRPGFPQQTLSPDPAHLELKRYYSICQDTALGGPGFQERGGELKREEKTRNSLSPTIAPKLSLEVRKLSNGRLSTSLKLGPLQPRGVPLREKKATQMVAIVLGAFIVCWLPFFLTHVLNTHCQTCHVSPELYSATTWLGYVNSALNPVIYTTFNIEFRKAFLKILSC
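Cells plated overnight at 1500 cells/well, then exposed to library compounds with dopamine controls for 90 minutes at 37 degrees C. DiscoveRx reagent added for 30–60 minutes at room temperature; luminescence read, quantitative HTS format.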
IL-1B inflam inh: inhibitors of inflammasome signaling (IL-1 beta secretion); THP-1 LPS/ATP IL-1B secretion, AlphaLISA, 16 h; active compounds read low; activity change, % at 57.5 µM; actives 4.7% (n = 360,000); AID 743279; in the data active means activity change below about -50%; inconclusive means mostly about -30% to -49%
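Secreted IL-1B measured by AlphaLISA bead assay after 16 h compound exposure of THP-1 cells; compounds (final up to 57.5 uM) added 1 h before LPS (250 ng/mL) and ATP (1.25 mM) stimulation; lower signal means less secretion.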
DT40 TDP1 no CPT: qHTS for Inhibitors of human tyrosyl-DNA phosphodiesterase 1 (TDP1): qHTS in cells in absence of CPT. actives 15% (n = 420,000). Potency, µM (doses to about 46.2 µM), actives largely listed as inhibitors. AID 686978, 2013. DT40 Tdp1-/- hTDP1 cells, no CPT, ATP luminescence, 48 h; further: nearly all actives have a fitted effect of over 55% in size
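Compound effects on proliferation are scored in DT40 Tdp1-/-;hTDP1 cells in the absence of CPT. ATP levels (CellTiter-Glo luminescence) are recorded after a ≥48 hr, 37 °C incubation.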
DRD3 agonist: agonists of human D3 dopamine receptor | P35462 | D3R DiscoveRx beta-arrestin cells, luminescence, 90 min | max activation, % | actives 0.58% (n = 410,000); in the data active means max activation above about 30%
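Agonist mode: compounds and dopamine controls were applied to plated cells for 90 min at 37 degrees C after an overnight attachment at 1500 cells/well. Luminescent read-out followed 30 - 60 minutes at room temperature with DiscoveRx detection reagent.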
ClpP mod: qHTS Assay for Activators of ClpP | actives 1.9% (n = 340,000) | ATP-dependent Clp protease proteolytic subunit (Bacillus subtilis (strain 168)), P80244 | Potency, µM (doses to about 57.5 µM) | purified B. subtilis ClpP, FRET peptide cleavage, 20 min; active means well fitted falling curve with a large enough effect; inconclusive means small, poorly fitted or top-dose-only effect; inactive means no such curve, though single readings can be large or run the other way; further: the source files actives as falling curves though it sought activators and does not explain the sign; nearly all actives have a fitted effect of over 65% in size
Target sequence (P80244 whole entry, looked up): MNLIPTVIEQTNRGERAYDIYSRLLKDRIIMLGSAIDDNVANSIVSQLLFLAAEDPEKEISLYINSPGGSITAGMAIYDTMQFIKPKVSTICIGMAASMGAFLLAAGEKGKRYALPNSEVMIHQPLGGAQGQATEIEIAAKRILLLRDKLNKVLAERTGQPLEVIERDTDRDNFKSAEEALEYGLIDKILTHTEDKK
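Purified B. subtilis ClpP, 10 microg/mL final in Tris/HCl pH8 with KCl, BSA, glycerol and Tween-20, cleaved an Abz/nitrotyrosine-quenched decapeptide. Fluorescence (ex 320, em 430) was read at 0 and 20 min at room temperature. Delta was normalized to 5.8 microM ADEP and DMSO/no-enzyme controls.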
Hits are given with their value; – = inactive; ? = inconclusive; · = not tested or not shown. Unless noted, the call rests on the fitted dose curve; in most records, active means well fitted inhibition curve with a large enough effect; inconclusive means small, poorly fitted or top-dose-only effect; inactive means flat fitted curve, though single readings scatter.

SMILES	TDP1 cell CPT	DRD3 antagonist	IL-1B inflam inh	DT40 TDP1 no CPT	DRD3 agonist	ClpP mod
Cn1c2ccccc2c2cnn(CC(=O)NCCCN3CCN(c4ccccc4F)CC3)c(=O)c21	?	-90	–	15µM	–	?
CCN(CC)S(=O)(=O)c1ccc(S(=O)(=O)Nc2ccc(C(=O)N3CCCC3)cc2)cc1	–	-56	–	–	–	–
CN1C(=O)CS/C1=N\NC(=O)COc1cccc2cccnc12	–	–	–	–	–	·
COc1ccc(C2CC(c3ccc4ccccc4c3)=NN2C(=O)CN2CCC(C(N)=O)CC2)cc1 (configuration not stated)	?	–	-81.6	?	–	–
COc1cc2c(cc1OC)Cc1cc(OC)c(OC)cc1Cc1cc(OC)c(OC)cc1C2	–	·	·	–	·	·
Cc1cc(NC(=O)c2cccs2)cc(-c2nc3cc(Cl)ccc3o2)c1O	·	·	·	·	–	–
COc1ccccc1OCCOc1ccc(/C=C2\C(=N)N3N=C(S(C)(=O)=O)SC3=NC2=O)cc1	?	–	–	23µM	–	–
CC(=O)Nc1ccc(SCC(=O)NC(=O)c2ccc(S(=O)(=O)N(C)C)cc2)cc1	–	?	–	–	–	–
Cn1c(CN2CCCC2)nc2cc(NC(=O)c3cccs3)ccc21	–	–	–	?	–	–
COc1ccc(-n2c(=O)c(C)nc3cnc(Oc4ccccc4)nc32)cc1	–	·	·	?	·	·
Oc1c(Br)cc(Br)cc1/C=N/NC(=S)N[C@H]1CC2C=CC1C2 (some centres not stated)	?	–	–	?	–	·
CCN(CC)c1ccc(/C=N/Nc2nn[nH]n2)cc1	?	–	–	12µM	–	–
COc1ccc(NC(=O)COc2ccc(C(=O)NC3CCCc4ccccc43)cc2OC)cc1 (configuration not stated)	–	–	–	–	–	·
CC1Cc2ccccc2N1C(=O)c1ccc(N2CCCC2)c([N+](=O)[O-])c1 (configuration not stated)	?	–	-82	?	–	·
Cc1ccccc1OCC(=O)Nc1cccc(NC(=O)c2ccco2)c1	?	–	–	?	–	–
O=C1CN(C(=O)c2ccc(Br)o2)C(c2ccc(F)cc2)c2cc(Cl)ccc2N1 (configuration not stated)	16µM	–	–	?	–	–
N#Cc1ccc(CN2CCC3(CCNCC3)CC2)cc1	?	·	·	18µM	·	·
CCOC(=O)c1c(-c2ccc(C)o2)csc1NC(=O)CN1CCC(C(N)=O)CC1	?	–	-78	?	–	·
Cn1cccc1C(=O)N1CCC2(CCN(Cc3nccs3)CC2)CC1	–	·	·	–	·	·
CN(C)/C=C/C(=O)c1cc(F)cc(C(F)(F)F)c1	–	–	–	–	–	·
Cc1ccc(C)c2[nH]c(=O)c(C(c3nnnn3CCc3ccccc3)N3CCOCC3)cc12 (configuration not stated)	?	?	–	?	–	28µM
COc1ccc(C(CC(=O)N2CCCC2)c2c(OC)cc(OC)c3ccc(=O)oc23)cc1 (configuration not stated)	?	–	–	?	–	–
Cc1ccc2[nH]c(=O)c(C(c3nnnn3C3CCCC3)N(Cc3cccnc3)Cc3ccco3)cc2c1 (configuration not stated)	?	–	?	?	–	–
Cc1ccc(C(=O)C=CNNC(=O)c2ccccc2)cc1	?	–	–	?	–	–
CCCCCCCCCCCn1nnnc1N	–	–	–	–	–	–
SMILES	TDP1 cell CPT	DRD3 antagonist	IL-1B inflam inh	DT40 TDP1 no CPT	DRD3 agonist	ClpP mod
Cc1ccccc1Cn1nnc2c(=O)[nH]c(C3CCN(C(=O)c4ccccc4Cl)CC3)nc21	16µM	·	·	26µM	–	–
Cc1cc(C)cc(OCC(=O)Nc2cccc(-c3nnc(-c4ccco4)o3)c2)c1	?	–	–	?	–	32µM
COCc1ccc(CN2CCCC(C(=O)Nc3ccc(-c4cccc(OC)c4)cc3)C2)o1 (configuration not stated)	?	–	–	14.6µM	–	–
CCOC(=O)CN1C(=O)C(O)(CC(=O)c2cccc(OC)c2)c2ccccc21 (configuration not stated)	?	–	–	16µM	–	–
Nc1nc(Nc2cccc(F)c2)nc2ccccc12	18µM	–	-111	18µM	–	?
S=C(N/N=C/c1cccc2ccccc12)Nc1cccc(Cl)c1	–	-54	–	?	–	·
CC1CCCCC1NC(=O)COC(=O)c1ccc([N+](=O)[O-])o1 (configuration not stated)	–	–	–	–	–	·
O=C(N/N=C/c1ccc2c(c1)OCO2)C1CC1	–	–	–	–	–	–
O=C(CCC(=O)Nc1cccc(Cl)c1)N/N=C/c1cc([N+](=O)[O-])ccc1O	?	-62	–	?	–	·
O=C1NC(=O)c2cc(Br)cc3cccc1c23	–	–	–	–	–	·
CC(C)=CCn1c2ccc(NC(=O)NCc3ccc(F)cc3)cc2c(=O)n1C	2.1µM	–	–	1.6µM	–	–
CC1CC(C)CN(c2oc(-c3ccccc3Cl)nc2C#N)C1 (configuration not stated)	–	–	–	–	–	11.2µM
CCOc1ccccc1CNC(=O)Cn1ccc2cc(S(=O)(=O)N3CCC(C)CC3)ccc21	?	–	–	21µM	–	–
CCOc1ccc(N(CC)S(=O)(=O)N2CCCC(C(=O)NCc3ccccc3Cl)C2)cc1 (configuration not stated)	21µM	·	·	21µM	–	–
C=CCn1c(SC(C)C#N)nc2ccccc2c1=O (configuration not stated)	–	·	·	?	·	–
C/C(=N\NC(=O)c1ccc2c(c1)OCO2)c1ccc2c(c1)OCO2	–	-54.6	–	–	–	·
CC(C)Cn1c(=O)c(C(=O)NCc2ccc3c(c2)OCO3)c(O)c2ccccc21	23µM	–	–	?	–	?
COc1ccc(NS(=O)(=O)c2cccc(C(=O)N3CCN(C/C=C/c4ccccc4)CC3)c2)cc1	23µM	–	–	16µM	–	–
O=C(CCC(=O)N/N=C/c1ccc(Br)s1)NCc1ccccc1	?	–	–	?	–	–
Cc1sc(NC(=O)Nc2ccccc2)c(C(N)=O)c1C	?	–	-76	–	–	–
